About 1,600 (84%) of roughly 1,900 compounds were called active.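 Rule for the calls: active = mean activation above a set limit taken from the primary screen (cut at about 8% in these data); inactive = the rest.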 So high a share suggests a set chosen from earlier hits. Not all results are given here.
Assay: FXN GAA850 promoter activators in reporter cells, confirmation, cell-based, luminescence, HEK293 lucGAA850, triplicate (AID 588351);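 note: 0% = DMSO wells and 100% = 10 µM SAHA wells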
Conditions: HEK293 lucGAA850 FXN promoter luciferase reporter, 24 h; at 6 µM; active compounds read high; 100% = activation by SAHA

Compound	activation
COc1ccc(Cl)cc1NC(=O)CN(C)C(=O)CCCc1c[nH]c2ccccc12	9.95% (active)
COc1ccc(NC(=O)CSc2nc(SC)ns2)c(OC)c1	40.6% (active)
CCOC(=O)c1cc2cc(C)ccc2[nH]1	29.5% (active)
Cc1nc(-c2ccc(F)cc2)c(CC(=O)Nc2cc(S(=O)(=O)N3CCCCC3)ccc2C)s1	6.94% (inactive)
CCCCn1c(SCC(=O)NCCc2ccc(OC)c(OC)c2)nc2c1c(=O)n(C)c(=O)n2C	8.75% (active)
O=c1oc2ccccc2cc1-c1csc(Nc2ccc(O)cc2)n1	44.3% (active)
COc1cc(/C=N/Nc2nc3ccccc3s2)ccc1O	34.8% (active)
CN1C(=O)/C(=C\c2cc(Br)cs2)c2ccccc21	38.3% (active)
Cc1ccc(C(=O)NNc2ncnc3ccccc23)cc1	25.9% (active)
Cc1cc(C)n2nc(CNS(=O)(=O)c3c(F)c(F)c(F)c(F)c3F)nc2n1	20.7% (active)
CC(Sc1nc2c([nH]c3ccccc32)c(=O)n1C)c1ccccc1 (centres undefined)	16.1% (active)
COc1ccc(-c2nnc(SCC(=O)c3cccs3)o2)c(OC)c1	26.2% (active)
CC(C)(C)N1C(=O)[C@H]2[C@@H](c3ccc(Br)cc3)N3C(=O)N(c4cccc(Cl)c4)C(=O)[C@@]3(C)[C@H]2C1=O	6.82% (inactive)
Cc1ccc(-c2nc3ccccc3[nH]c2=O)cc1	29.2% (active)
CN(C)[C@@H]1C(=O)C(C(N)=O)=C(O)[C@@]2(O)C(=O)C3=C(O)c4c(O)ccc(Cl)c4[C@@H](O)[C@H]3C[C@@H]12	15.3% (active)
CC1(Cc2cccc(C#N)c2)C(=O)Nc2ccc(-c3cccc(C(F)(F)F)c3)cc21 (centres undefined)	10.7% (active)
CCCNC(=O)c1c(Cl)cnn1-c1ccc(C)cc1	31.2% (active)
Cc1nnc(Sc2nc3c(c(=O)[nH]c(=O)n3C)n2Cc2ccccc2)s1	5.05% (inactive)
COc1ccc(C2Nc3ccccc3C(=O)N2c2ccc(Cl)cc2)cc1Cn1cc([N+](=O)[O-])cn1 (centres undefined)	26.8% (active)
CC1(C(=O)NCc2cccc3ccccc23)CCN1Cc1ccc(-c2ccccc2)o1 (centres undefined)	11.9% (active)

Compound	activation
COc1ccc(/C=C/C(=O)Nc2ccc(C34CC5CC(CC(O)(C5)C3)C4)cc2)cc1OC	44.5% (active)
CCOc1ccc(N2C(=O)CC(N(CCc3ccc(OC)c(OC)c3)C(=S)Nc3ccccc3)C2=O)cc1 (centres undefined)	9.64% (active)
c1ccc(-c2cc(-c3ccccc3)[nH]n2)cc1	43% (active)
COc1ccc(-n2cc(-c3ccccc3)c3c(=S)nc[nH]c32)cc1	11% (active)
CCOc1ccc(Nc2oc(Cc3ccccc3)nc2C#N)cc1	32.1% (active)
C=C1c2c(Cl)ccc(O)c2C(O)=C2C(=O)[C@]3(O)C(O)=C(C(N)=O)C(=O)[C@@H](N(C)C)[C@@H]3[C@@H](O)C12 (some centres undefined)	15.5% (active)
Cc1ccc(NC(=O)c2sc3nc(N)c(C#N)cc3c2N)cc1	27.4% (active)
O=C(CC1NCCc2ccccc21)Nc1cccc(Cl)c1 (centres undefined)	26.7% (active)
COc1ccc(N(CCC#N)S(=O)(=O)c2ccc(Cl)cc2)cc1	3.78% (inactive)
COc1cccc(Nc2nc(N)c([N+](=O)[O-])c(NCc3ccco3)n2)c1	22.8% (active)
N#Cc1c(N)nc2c3c(sc(=N)c2c1N)NC(=O)CC3c1ccccc1Cl (centres undefined)	24.2% (active)
Cc1ccc2cc(/C=N/Nc3ccc(C(=O)O)cc3)c(Cl)nc2c1	44.5% (active)
N#CCSc1nc2ccccc2c(=O)n1-c1ccccc1	16.2% (active)
CC(C)c1cc(C(=O)N/N=C/C(Br)=C/c2ccccc2)n[nH]1	15.8% (active)
CCCCCOc1ccc(CSC2=NCCN2)cc1[N+](=O)[O-]	38.6% (active)
CC[C@]1(C(=O)OC)[C@H]2C(=O)N(Cc3ccccc3)C(=O)[C@H]2[C@H]2CN=C(SCc3ccccc3)N21	6.5% (inactive)
O=C(NCc1ccco1)c1ccc(Cn2c(=O)c3sccc3n(Cc3ccc(F)cc3)c2=O)cc1	6.19% (inactive)
O=C(Nc1nnc(S(=O)(=O)N2CCCCCC2)s1)c1cccc(Br)c1	16.8% (active)
CC(C)c1ccc(NS(=O)(=O)c2cn(C)c(=O)n(C)c2=O)cc1	5.44% (inactive)

— PubChem BioAssay AID588351 (The Scripps Research Institute Molecular Screening Center, 2011)
